Assay outcomes deposited in PubChem BioAssay by National Center for Advancing Translational Sciences (NCATS).
Most compounds without a hit are left out; they make up all but 3% or so of the library.
IP6K1 inhibitor: inhibitors of human IP6K1 | IP6K1 kinase, ADP-Glo luminescence, 2 h; hits give low values | activity change, % (series mostly up to about 58 µM) | hit rate 0.81% among 140,000; in the data active means activity change below about -25%; further: on the % scale 0 is the no-effect control and ±100 the full control effect
Target sequence (Q92551 whole entry, looked up): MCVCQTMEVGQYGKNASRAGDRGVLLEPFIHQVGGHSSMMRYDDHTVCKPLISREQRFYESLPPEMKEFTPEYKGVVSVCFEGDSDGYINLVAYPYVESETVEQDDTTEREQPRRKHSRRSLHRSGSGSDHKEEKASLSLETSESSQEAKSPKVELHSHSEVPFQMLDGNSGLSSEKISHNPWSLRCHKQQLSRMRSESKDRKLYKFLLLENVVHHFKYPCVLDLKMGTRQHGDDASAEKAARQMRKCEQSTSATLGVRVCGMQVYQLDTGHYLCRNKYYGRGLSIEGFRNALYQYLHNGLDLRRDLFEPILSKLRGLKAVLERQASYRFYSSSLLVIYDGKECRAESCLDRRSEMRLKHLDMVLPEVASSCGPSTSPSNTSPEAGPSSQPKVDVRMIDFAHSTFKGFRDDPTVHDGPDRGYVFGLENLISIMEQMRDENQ
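ADP-Glo luminescence measures ADP made by human IP6K1 during a 2 h RT reaction with ATP/IP6 (mix at 1.3 mM/130 uM); top library doses 57.5 and 19.1 uM final.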
SNCA expr inh: inhibitors of alpha-synuclein (SNCA) gene expression; HEK-293 SNCA-luciferase knock-in, luminescence, 24 h; Potency, µM (titrated, usually from 57.2 µM), for the others: top-dose activity change, negative = inhibition, actives largely listed as inhibitors; hit rate 0.17% among 140,000; AID 1671194;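 further: potency means the concentration at half of the fitted maximal effect; plate controls were DMSO cells for no effect and cell-free wells for full effect; nearly all actives have a fitted effect of over 45% in size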
SNCA viab count: counter-screen for SNCA expression inhibitors: cell viability; HEK-293-SNCA-luc viability, GF-AFC fluorescence, 24 h; Potency, µM (titrated, usually from 57.1 µM), inactives show at the highest dose activity change, negative = cytotoxicity, actives largely listed as cytotoxic; hit rate 0.12% among 150,000;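 further: potency means the concentration at half of the fitted maximal effect; 0% = DMSO-treated cells and -100% = medium-only wells without cells; nearly all actives have a fitted effect of over 30% in size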
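HEK-293-SNCA-luc cells (1500/well) plated 24 h, then exposed 24 h to a dilution series; GF-AFC added 30 min at 37C, fluorescence 405/540 nm; normalised to medium-only and DMSO wells, Hill fit.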
KDM5B inh: KDM5B demethylase inhibition; KDM5B demethylase, FDH-coupled NADH fluorescence (FDH is formaldehyde dehydrogenase); Potency, µM (highest dose often 57.7 µM), hits mostly inhibitors; hit rate 2.6% among 220,000; AID 1347165; further: potency means the concentration at half of the fitted maximal effect; 0% is about no effect; nearly all actives have a fitted effect of over 70% in size
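Measured: NADH fluorescence change, 30 min, RT. System: KDM5BΔAP 200 nM final, H3K4me3 peptide, α-KG, Fe(II), ascorbate, NAD⁺ plus FDH, pH 7.5 HEPES. Compounds: titrated, 10 min pre-incubation with enzyme.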
* = called active by the depositor; i = inactive; ? = inconclusive; . = no result given; [ ] = dose if it differs, or a comment. Unless noted, the call rests on the fitted dose curve; in most records, active means well fitted curve in the direction sought with a large enough effect; inconclusive means small, poorly fitted or top-dose-only effect, or another doubt; inactive means no such curve, though single readings can be large; an effect the other way counts as inactive or inconclusive.

SMILES	IP6K1 inhibitor	SNCA expr inh	SNCA viab count	KDM5B inh
CC(C)S(=O)(=O)c1oc(-c2ccc(F)cc2)nc1S(=O)(=O)c1ccccc1	-2	?	2.5µM*	?
O=C(c1cc(Br)cn2ccnc12)N1CCC(N2CCCCC2)CC1	-11	-28%	-3%	28µM*
O=C(NCc1nnc2ccc(-c3ccccc3)nn12)c1cccc(Br)c1	15	-22%	-26%	22µM*
COCc1nc2nccc(-c3ccsc3)n2n1	-10	-17%	2%	28µM*
O=C(CCc1ccccc1)NCc1nnc2c(-c3nc(C4CC4)no3)cccn12	4	2%	-3%	28µM*
COc1ncccc1-c1cnc2[nH]cc(CC(=O)Nc3ccn(C)n3)c2c1	-13	14%[87.6 µM]	-4%[87.6 µM]	32µM*
Cc1cc(C)cc(NC(=O)CCC(=O)N2Cc3ccccc3Oc3ncccc32)c1	-7	-17%	-7%	i
COc1ccccc1-c1nc(C(=O)NC(C)C)n2ccncc12	8	-12%[87.6 µM]	-1%[87.6 µM]	40µM*
COc1ccc(-c2nc(C3CC3)nc3c2CN(C(=O)c2ccc(C(F)(F)F)cc2)CC3)cc1	-11	?	10µM*	?
O=C(NCc1ccnc2[nH]ccc12)c1ccccc1F	1	62%[87.6 µM]	1%[87.6 µM]	?
COCC1CN(C2CCC2)CC12CCN(C(=O)COc1ccccc1)CC2 (stereo not given)	8	3%	-8%	?
O=C(Nc1ccccc1)c1ccc(Cn2ccn3nc4c(c3c2=O)CCCC4)cc1	-5	9%	-15%	22µM*
COc1ccccc1C(=O)N1CCC(n2cc(-c3nc(-c4ccccc4)no3)nn2)C1 (stereo not given)	8	-24%	-21%	i
CCN(CC)S(=O)(=O)c1ccc(NS(=O)(=O)c2ccccc2C#N)cc1	.	.	.	i
Cc1ccc(Cc2ccccc2C(=O)N2CCOC(C(F)(F)F)C2)cc1 (stereo not given)	-7	-9%	1%	i
COCCNc1ncccc1-c1noc([C@@H]2CCCN2C2CCN(C(C)=O)CC2)n1	3	15%[87.6 µM]	5%[87.6 µM]	35µM*
CC(=O)NCCNC(=O)[C@@H]1Cc2cn(Cc3c(C)noc3C)c3cccc(c23)[C@H](CC(C)C)N1	-4	1%	2%	i
COC[C@@H]1CN(c2cnccn2)C[C@H]1C(=O)NCc1c(C)n[nH]c1C	13	6%	4%	20µM*
CCNC(=O)C1CCN(C(=O)c2ccc3nc(-c4ccccc4)cn3c2)C1 (stereo not given)	-1	64%	-3%	28µM*
Cc1ccccc1-c1nc2cc3c(cc2cc1CN1CCC[C@H]1CO)OCO3	3	32%	1%	?
CS(=O)Cc1cccc(C(=O)O)c1 (stereo not given)	.	.	.	i
O=C(CSc1nc(-c2ccccc2)cc(=O)[nH]1)Nc1ccc(Cl)c(Cl)c1	.	.	.	i
CN[C@@H]1C[C@H]2O[C@@](C)([C@H]1OC)n1c3ccccc3c3c4c(c5c6ccccc6n2c5c31)C(=O)N[C@H]4O	.	4.3µM*	?	.
O=C(NCc1ccc(Cl)cc1)c1cc2cccnn2n1	-1	-5%[87.6 µM]	6%[87.6 µM]	32µM*
CN1CCOc2c(C(=O)NCc3cnn(C)c3)cc(-c3ccccc3)cc21	-15	-4%[87.6 µM]	-4%[87.6 µM]	40µM*
SMILES	IP6K1 inhibitor	SNCA expr inh	SNCA viab count	KDM5B inh
Cc1ccc(C(CC(=O)N2CCc3ccccc3C2)c2cn(C)c3ccccc23)cc1 (stereo not given)	4	4%	9%	18µM*
O=C1COc2ccc(Nc3cccc(F)c3)nc2CN1CCOc1ccccc1	-13	-26%[87.6 µM]	-10%[87.6 µM]	?
COc1ccc(Nc2cc3c(cn2)NCCN(Cc2ccccc2)C3)cc1	-19	?	?	?
Cc1ccccc1CC(=O)NCc1nnc2c(-c3nc(C(C)C)no3)cccn12	-5	2%	24%	22µM*
COCCNc1ncccc1-c1noc([C@@H]2CCCN2Cc2cc(OC)c(OC)c(OC)c2)n1	12	13%	-1%	32µM*
COc1ccc(C)cc1NC(=O)N1CCCC2(C1)Nc1cccnc1NC2=NC1CCCC1 (stereo not given)	4	?	?	28µM*
COc1ccccc1-c1ccc(CN2CCC(N[S+](=O)([O-])c3c(C)noc3C)C2)cc1 (stereo not given)	11	.	.	.
COc1ccc(C(=O)N2CCC(N3C(=O)c4c(c(C)nn4-c4ccccc4)C3C)C2)cc1 (stereo not given)	2	.	.	.
CN(C)c1ccc(-c2nc(-c3nnn4c3COC(c3ccccc3Cl)C4)no2)cc1 (stereo not given)	27	9%	7%	25µM*
C[S+](=O)([O-])c1cccc(CN2CC(COc3ccccc3)C3(C2)CN(c2ccccc2)C3)c1 (stereo not given)	-9	?	-13%	35µM*
C[C@@H]1CN(C(=O)c2ccnc(-c3nnc4ccc(Nc5ccccc5)nn34)c2)C[C@H](C)O1	7	16%[87.6 µM]	2%[87.6 µM]	i
O=C(NCc1nnc2c(-c3nc(C4CC4)no3)cccn12)c1ccc(F)c(Cl)c1	20	-24%	5%	28µM*
COc1ccc(CNC(=O)c2noc(-c3ccc4c(c3)OCO4)n2)cc1	-1	100%	13%	28µM*
Cc1ccc(CNC(=O)c2ccc(-c3ccc(N4CCCCC4)nc3)cc2)o1	-3	4%	-13%	20µM*
CN1CCN(c2ccc3ncc(Nc4ccc(Cl)c(C(F)(F)F)c4)n3n2)CC1	-16	?	13%[87.6 µM]	32µM*
COc1ccc2c(C)c(C(=O)NCc3nc(-c4ncccn4)no3)oc2c1	12	1%	-2%	i
CCOc1ccc(-c2cc3c(=O)n(CCNC(=O)Cc4ccccc4C)ccn3n2)cc1	-2	19%	-2%	22µM*
COCCN(Cc1ccccn1)C(=O)c1ccc2c(c1)ncn2C	33	2%	-4%	i
COc1ccc(-c2ccc3nnc(CNC(=O)c4cccn4C)n3n2)cc1	-7	37%	7%	28µM*
COc1ccccc1-c1[nH]nc2ncc(-c3c(C)noc3C)nc12	10	19%[87.6 µM]	4%[87.6 µM]	?
COc1cccc(CN2CCC3(CC2)CN(c2ncccn2)CC3CO)n1 (stereo not given)	-7	3%	0%	22µM*
COc1ccc(CNC(=O)c2cc(-c3ccc(F)cc3)cc3ncn(C)c23)cc1OC	-10	77%[87.6 µM]	7%[87.6 µM]	i
N#Cc1cccc(-c2cn3c(n2)N(C(=O)c2ccncc2)CCC3)c1	0	1%	2%	20µM*
COc1ccc(NC(=O)C2CC(=O)N(c3n[nH]c4cccc(F)c34)C2)cc1 (stereo not given)	7	0%	2%	25µM*
Cc1ccc(C2C(C#N)=C(N)N(N3CCOCC3)C3=C2C(=O)CC(C)(C)C3)cc1 (stereo not given)	.	.	.	i
SMILES	IP6K1 inhibitor	SNCA expr inh	SNCA viab count	KDM5B inh
COc1ccc(-c2nc(C3CC3)nc3c2CCN(Cc2ccsc2)CC3)cc1	8	?	?	79µM*
CO[C@H]1[C@H](NC(=O)c2cc3ccccc3[nH]2)c2ccccc2C12CCNCC2	5	5%	-1%	22µM*
CCOC(=O)N1CCC(N2CCc3nc(-c4ccc(Cl)cc4)[nH]c3C2)C1 (stereo not given)	13	24%	-6%	22µM*
Cc1ccc2c(c1)c(C(=O)N[C@H](c1cnn(C)c1)C1CC(O)C1)nn2C (stereo not given in full)	30	-2%	4%	28µM*
O=C(c1cnc2c(O)cccn2c1=O)N1CCC2(CC1)OCCCC2O (stereo not given)	33	-17%	?	32µM*
O=C(NC1CCCC1)NC1CCN(c2ccc3nnc(-c4ccccc4)n3n2)C1 (stereo not given)	-6	.	.	.
